The nature of test [1]: small molecules captured by biotinylated probe aFSTL3 – biochemical, small-molecule microarray, fluorescence 635/667, stem cell growth factor project, primary screen (AID 1064).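 Note: measures binding of the biotinylated anti-FSTL3 antibody to printed compounds.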 The following applies: higher = more signal.
Test [2] can be described thus: binders from COS7 lysate, DM2A8 probe, primary screen, torsin A project, cell lysate, small-molecule microarray, fluorescence 635/667 (AID 1065). The conditions noted are these: higher = more signal, COS7 lysate expressing mutant human TOR1A.
Test [3] in a line: small molecules captured by biotinylated probe aFGF2 – biochemical, small-molecule microarray, fluorescence 635/667, stem cell growth factor project, primary screen (AID 1067).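 Note: measures binding of biotinylated aFGF2 protein to printed compounds on slides; z-score merges feature fluorescence and signal-to-noise across triplicate slides.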 The conditions noted are these: higher = more signal.
Test [4] in a line: small molecules captured by biotinylated probe aFGF10 – biochemical, small-molecule microarray, fluorescence 635/667, stem cell growth factor project, primary screen (AID 1071).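 Note: score merges 667 nm spot intensity and signal to noise from triplicate slides.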 The following applies: higher = more signal.
Test [5] addresses Neurogenic locus notch homolog protein 2 (Homo sapiens) (UniProt Q04721). The test can be described thus: small molecules binding Notch2 protein – biochemical, small-molecule microarray, 635 nm fluorescence, stem cell growth factors, primary screen (AID 1073). The conditions noted are these: higher = more signal.
In test [6] the target is Pro-neuregulin-1, membrane-bound isoform (Homo sapiens) (UniProt Q02297). The test can be described thus: small molecules binding neuregulin-1 protein – biochemical, small-molecule microarray, fluorescence 635/667, psychiatric disease protein project, primary screen (AID 1075).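 Note: score combines 667 nm spot fluorescence with signal to noise.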 The conditions noted are these: NRG1 binding, 635 nm fluorescence, higher = more signal.
The subject of test [7] is Neuregulin-1 EGF-like domain. The experiment in a line: small molecules binding NRG1 EGF domain – biochemical, small-molecule microarray, 635 nm fluorescence, primary screen (AID 1081).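 Note: binding of the protein to compounds printed on small-molecule microarray slides.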 The conditions noted are these: higher = more signal.
Test [8] can be described thus: FRG1 expression reporter modulators in myotubes – cell-based, C2C12 myotubes, firefly/Renilla luciferase, luminescence, FRG1 inhibition for FSHD, primary screen (AID 1084). The conditions noted are these: FRG1 promoter luciferase, higher = more signal, called active from +8 up or from −8 down.
Test [9] can be described thus: small molecules captured by biotinylated probe aFST – biochemical, small-molecule microarray, fluorescence 635/667, stem cell growth factor project, primary screen (AID 1086).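 Note: score merges 667 nm fluorescence with signal-to-noise of each printed compound spot.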 The conditions noted are these: higher = more signal.
The nature of test [10]: binders of probe aHhip on microarray, primary screen, stem cell growth factor project, biochemical, small-molecule microarray, fluorescence 635/667 (AID 1087).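 Note: score merges spot fluorescence at 667nm with spot signal to noise ratio.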 The following applies: higher = more signal.
In test [11] the test system is PRMT1 (protein arginine N-methyltransferase 1). The experiment in a line: small molecules binding arginine methyltransferase PRMT1 – biochemical, small-molecule microarray, 635 nm fluorescence, primary screen (AID 1088).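 Note: binding of Prmt1 protein to compounds spotted on small-molecule microarray slides.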 The conditions noted are these: higher = more signal.
Test [12] is described as follows: growth effects on S. cerevisiae YJM789 – YJM789 clinical isolate, OD600, 24 h, basal, primary screen (AID 1089).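 Note: growth of clinical yeast isolate S. cerevisiae YJM 789 seeded 1000 cells per well; test concentration not given here.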 The following applies: higher = more signal, called active from +8 up or from −8 down.
The nature of test [13]: S. pombe growth modifiers, basal conditions – strain 972, OD600, 24 h, no modulator, primary screen (AID 1090).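 Note: basal condition with compound alone and no growth modifier present; test concentration not given here.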 The following applies: S. pombe 972 growth, higher = more signal, called active from +8 up or from −8 down.
Test [14] can be described thus: budding yeast growth modifiers under rapamycin – strain BY4716, OD600, 96 h, primary screen (AID 1091). Note: test concentration not given here. The conditions noted are these: S. cerevisiae BY4716 + rapamycin, higher = more signal, called active from +8 up or from −8 down.
Test [15] addresses Torsin-1A-interacting protein 2 (Homo sapiens) (UniProt Q8NFQ8). The experiment in a line: small molecules binding lysate-expressed LULL1 – cell lysate, human LULL1 lysate, 635/667 nm fluorescence, primary screen (AID 1092).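 Note: probe is lysate of COS7 cells overexpressing human LULL1; score merges per-feature 667 nm fluorescence with signal-to-noise.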 The following applies: small-molecule microarray, hLULL1 lysate binding, 635 nm fluorescence; higher = more signal.
A short description of test [16]: optical density change of DRC41 E. coli – strain DRC41, OD650, 24 h, E. coli filamentation project, primary screen (AID 1093).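 Note: MC1000 strain lacking acrAB efflux and sulA so SOS filamentation is blocked; test concentration not given here.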 The following applies: E. coli DRC41 growth, higher = more signal, called active from +8 up or from −8 down.
A short description of test [17]: probe aLefty2 binding to arrayed compounds – biochemical, biotinylated probe, 635/667 nm fluorescence, primary screen (AID 1094).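 Note: score merges spot fluorescence near 667 nm with spot signal-to-noise ratio.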 The conditions noted are these: small-molecule microarray, higher = more signal.
For test [18], the system named is Noggin (protein binding on small-molecule microarray). The experiment in a line: small molecules binding Noggin protein – biochemical, 635/667 nm fluorescence, primary screen (AID 1095).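 Note: score merges 667 nm feature fluorescence with signal to noise over triplicate slides.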 The following applies: 635 nm fluorescence, higher = more signal.
In test [19] the target is Neurogenic locus notch homolog protein 3 (Homo sapiens) (UniProt Q9UM47). The test can be described thus: small molecules binding NOTCH3 protein – biochemical, 635/667 nm fluorescence, primary screen (AID 1096). The conditions noted are these: small-molecule microarray, 635 nm fluorescence, higher = more signal.
Test [20] can be described thus: probe aEGFR binding to arrayed compounds – biochemical, biotinylated probe, 635/667 nm fluorescence, primary screen (AID 1097).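 Note: probe is a biotinylated anti-EGFR antibody binding compounds printed on slides; score combines fluorescence near 667 nm and signal to noise of each spot.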 The conditions noted are these: small-molecule microarray, higher = more signal.

This is an account of results in PubChem BioAssay.

The structures appear in SMILES notation. Calls of active or inactive are those of the source.

Sequence of Torsin-1A-interacting protein 2 (Homo sapiens) (Q8NFQ8 whole entry, looked up): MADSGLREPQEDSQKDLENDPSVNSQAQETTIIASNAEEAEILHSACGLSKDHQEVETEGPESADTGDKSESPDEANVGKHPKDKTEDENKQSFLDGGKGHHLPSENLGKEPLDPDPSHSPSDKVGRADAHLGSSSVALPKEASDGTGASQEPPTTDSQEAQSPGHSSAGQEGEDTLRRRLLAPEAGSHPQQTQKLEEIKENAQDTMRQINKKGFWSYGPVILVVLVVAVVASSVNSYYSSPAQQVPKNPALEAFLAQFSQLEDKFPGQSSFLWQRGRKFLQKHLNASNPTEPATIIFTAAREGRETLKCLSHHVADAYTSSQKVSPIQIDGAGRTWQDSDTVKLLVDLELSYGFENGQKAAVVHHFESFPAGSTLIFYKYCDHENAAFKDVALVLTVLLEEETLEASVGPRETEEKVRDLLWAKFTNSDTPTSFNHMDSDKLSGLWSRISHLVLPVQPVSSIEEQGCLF
Sequence of Neurogenic locus notch homolog protein 2 (Homo sapiens) (Q04721 whole entry, looked up, canonical isoform): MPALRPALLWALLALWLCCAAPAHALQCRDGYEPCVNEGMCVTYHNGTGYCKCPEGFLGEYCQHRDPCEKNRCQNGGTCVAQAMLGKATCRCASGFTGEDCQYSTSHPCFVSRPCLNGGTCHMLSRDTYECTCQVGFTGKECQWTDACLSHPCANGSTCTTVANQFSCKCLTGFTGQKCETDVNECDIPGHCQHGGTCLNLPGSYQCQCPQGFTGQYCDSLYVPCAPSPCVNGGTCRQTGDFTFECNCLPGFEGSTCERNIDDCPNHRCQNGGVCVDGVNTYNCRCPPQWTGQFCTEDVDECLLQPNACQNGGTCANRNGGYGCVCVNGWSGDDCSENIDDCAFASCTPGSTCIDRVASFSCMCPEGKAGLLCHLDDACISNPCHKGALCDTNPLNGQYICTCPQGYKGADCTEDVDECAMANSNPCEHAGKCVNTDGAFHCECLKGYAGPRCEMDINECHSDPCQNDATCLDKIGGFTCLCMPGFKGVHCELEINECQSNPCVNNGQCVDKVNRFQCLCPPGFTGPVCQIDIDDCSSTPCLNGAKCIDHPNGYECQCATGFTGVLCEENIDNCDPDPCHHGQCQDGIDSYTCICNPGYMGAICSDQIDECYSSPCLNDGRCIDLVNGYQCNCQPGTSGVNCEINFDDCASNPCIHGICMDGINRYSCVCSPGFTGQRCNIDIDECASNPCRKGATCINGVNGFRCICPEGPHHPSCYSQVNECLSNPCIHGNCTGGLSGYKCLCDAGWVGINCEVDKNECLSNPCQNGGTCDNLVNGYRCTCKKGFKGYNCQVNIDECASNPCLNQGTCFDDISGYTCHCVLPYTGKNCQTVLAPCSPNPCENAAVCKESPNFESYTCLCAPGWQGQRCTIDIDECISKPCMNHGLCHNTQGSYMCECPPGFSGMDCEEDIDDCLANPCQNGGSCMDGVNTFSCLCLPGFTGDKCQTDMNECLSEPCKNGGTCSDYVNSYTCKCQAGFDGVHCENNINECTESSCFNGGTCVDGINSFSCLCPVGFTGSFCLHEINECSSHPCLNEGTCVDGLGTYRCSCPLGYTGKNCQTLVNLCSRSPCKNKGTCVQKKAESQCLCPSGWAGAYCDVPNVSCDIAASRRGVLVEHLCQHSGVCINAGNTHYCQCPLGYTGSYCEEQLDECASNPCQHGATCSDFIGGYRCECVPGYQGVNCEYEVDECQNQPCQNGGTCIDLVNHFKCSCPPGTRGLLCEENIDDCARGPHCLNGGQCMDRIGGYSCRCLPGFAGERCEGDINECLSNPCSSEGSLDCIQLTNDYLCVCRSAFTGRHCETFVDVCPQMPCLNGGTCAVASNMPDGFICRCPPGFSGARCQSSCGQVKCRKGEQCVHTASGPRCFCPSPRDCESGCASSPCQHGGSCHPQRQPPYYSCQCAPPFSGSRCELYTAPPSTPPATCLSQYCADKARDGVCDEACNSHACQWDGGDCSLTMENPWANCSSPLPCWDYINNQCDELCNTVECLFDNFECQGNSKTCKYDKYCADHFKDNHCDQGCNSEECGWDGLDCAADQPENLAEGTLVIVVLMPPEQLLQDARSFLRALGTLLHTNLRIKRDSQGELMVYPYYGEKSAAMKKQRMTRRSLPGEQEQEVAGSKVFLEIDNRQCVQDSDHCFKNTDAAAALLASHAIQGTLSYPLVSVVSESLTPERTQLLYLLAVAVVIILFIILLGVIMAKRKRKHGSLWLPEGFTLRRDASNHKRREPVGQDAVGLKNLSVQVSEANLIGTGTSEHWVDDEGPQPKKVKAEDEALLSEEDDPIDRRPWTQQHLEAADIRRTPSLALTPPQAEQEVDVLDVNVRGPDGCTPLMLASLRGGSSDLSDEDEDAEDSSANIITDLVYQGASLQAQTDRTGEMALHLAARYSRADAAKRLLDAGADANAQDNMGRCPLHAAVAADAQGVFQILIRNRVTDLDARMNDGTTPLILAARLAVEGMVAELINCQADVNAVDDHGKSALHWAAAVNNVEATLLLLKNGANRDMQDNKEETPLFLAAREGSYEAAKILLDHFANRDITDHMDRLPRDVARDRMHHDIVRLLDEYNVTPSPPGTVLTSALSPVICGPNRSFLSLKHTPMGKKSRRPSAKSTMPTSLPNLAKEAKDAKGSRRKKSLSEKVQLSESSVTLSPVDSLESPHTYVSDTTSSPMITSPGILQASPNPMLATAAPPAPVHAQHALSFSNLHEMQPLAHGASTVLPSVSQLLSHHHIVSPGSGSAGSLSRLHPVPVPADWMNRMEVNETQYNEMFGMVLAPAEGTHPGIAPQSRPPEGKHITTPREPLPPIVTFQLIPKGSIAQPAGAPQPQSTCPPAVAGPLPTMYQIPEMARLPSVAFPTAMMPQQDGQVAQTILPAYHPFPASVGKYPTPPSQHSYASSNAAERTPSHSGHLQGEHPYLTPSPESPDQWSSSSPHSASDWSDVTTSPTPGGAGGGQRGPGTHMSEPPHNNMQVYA
Sequence of Pro-neuregulin-1, membrane-bound isoform (Homo sapiens) (Q02297 whole entry, looked up, the tested form may be a part, canonical isoform): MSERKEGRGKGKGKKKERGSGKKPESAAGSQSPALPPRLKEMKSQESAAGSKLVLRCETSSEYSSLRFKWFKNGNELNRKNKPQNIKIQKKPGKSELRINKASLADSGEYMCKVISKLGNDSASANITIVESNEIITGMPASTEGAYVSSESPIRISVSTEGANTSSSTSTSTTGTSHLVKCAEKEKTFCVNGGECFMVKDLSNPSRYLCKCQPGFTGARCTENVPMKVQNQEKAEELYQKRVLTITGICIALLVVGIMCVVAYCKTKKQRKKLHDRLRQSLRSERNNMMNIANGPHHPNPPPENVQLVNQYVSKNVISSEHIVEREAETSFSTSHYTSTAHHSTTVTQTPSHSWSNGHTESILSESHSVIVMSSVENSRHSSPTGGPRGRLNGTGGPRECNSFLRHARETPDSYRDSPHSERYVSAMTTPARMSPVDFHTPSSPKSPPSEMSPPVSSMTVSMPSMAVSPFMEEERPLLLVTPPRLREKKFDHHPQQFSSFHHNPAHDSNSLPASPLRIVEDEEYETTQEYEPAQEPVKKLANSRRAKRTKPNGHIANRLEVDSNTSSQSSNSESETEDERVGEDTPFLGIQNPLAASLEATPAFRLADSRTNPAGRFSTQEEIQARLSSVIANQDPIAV

Consider `COc1ccc(C(O)C2C=CC3C(=O)N(c4ccccc4)C(=O)C3N2Nc2ccc([N+](=O)[O-])cc2)cc1OCc1ccccc1` (stereo not given), for which the composite z-score in test [1] is 2; in [2], -0.14; in test [3], 0.649; in [4], 1.06; in test [5], 1.29; in [6], 2.06. In addition, the composite z-score in test [7] worked out at 1.26; in [9] it was 2.36; in test [10], 1.2; in test [11], 0.923; in test [15], 2.72; in [17] it was 1.25. For the same compound, the composite z-score in test [18] was 0.322; in [19], 1.11; in test [20], 0.852. Also, the z-score in [8] is 0.565 (inactive); in test [12], -0.225 (inactive); in test [13], 1.57 (inactive); in [14], 0.989 (inactive); in [16], -1.29 (inactive).
With `COCCOC(=O)N1C(=O)[C@@]2(c3cc(C#Cc4ccc(OC)cc4)ccc31)[C@H](C(=O)N1CCN(c3ncccn3)CC1)[C@H]1C(=O)O[C@H](c3ccccc3)[C@H](c3ccccc3)N1[C@@H]2c1ccc(O)cc1`, the composite z-score in [1] is 0.104; in test [2] it was 0.0053; in test [3] it was -0.144; in [4], 0.464; in [5] it was -0.202; in test [6], 0.169. Moreover, the composite z-score in test [7] is 0.542; in test [9], 0.218; in [10], -0.0994; in [11], 0.344; in test [15], 0.78; in test [17], -0.247. For the same compound, the composite z-score in test [18] is 0.587; in test [19], 0.213; in test [20], -0.0978. The z-score is -1.3 (inactive) in test [8]; -1.94 (inactive) in [12]; -0.197 (inactive) in [13]; 0.872 (inactive) in test [14]; 0.313 (inactive) in test [16].
With `Cc1ccc(S[C@]2(C(=O)NCC(C)C)CC(=O)N(Cc3ccccc3)[C@@H]2c2ccc(CO)cc2I)cc1`, the composite z-score in [1] is -0.0472; in test [2], 0.0315; in [3] it was 0.0664; in test [4], 0.161; in test [5] it was 0.533; in test [6], 0.892. Besides, the composite z-score in test [7] is 1.27; in test [9], -0.325; in test [10], -0.0427; in [11], 1.3; in test [15] it was 2.55; in test [17] it was 0.124. The composite z-score in test [18] stood at 0.8; in test [19], 0.905; in test [20], 0.0537. Also, the z-score in test [8] was -2.06 (inactive); in test [12], -1.29 (inactive); in test [13], -0.927 (inactive); in test [14] it was 1.66 (inactive); in test [16], 0.0384 (inactive).
Turning to `COCCOC(=O)N1C(=O)[C@@]2(c3ccccc31)[C@H](C(=O)NC[C@H](O)c1ccccc1)[C@H]1C(=O)O[C@H](c3ccccc3)[C@H](c3ccccc3)N1[C@@H]2c1ccc(OCCO)cc1`, the composite z-score in test [1] was -0.242; in test [2] it was 0.591; in test [3], -0.113; in [4], 0.36; in test [5] it was 1.38; in [6], 0.977. For the same compound, the composite z-score in [7] is 1.08; in [9] it was 0.53; in test [10], 0.0283; in test [11], 1.54; in test [15], 2.85; in test [17] it was -0.066. The composite z-score in test [18] was 1.81; in test [19] it was 1.04; in test [20], -0.023. For the same compound, the z-score is -0.31 (inactive) in [8]; 1.98 (inactive) in [12]; 1.64 (inactive) in test [13]; 6.18 (inactive) in test [14]; 1.77 (inactive) in [16].
`[N-]=[N+]=NCc1ccccc1C[C@]1(C(=O)O)N=C(c2ccc(OCCCO)cc2)O[C@H]1c1ccccc1`: the composite z-score in test [1] was 0.32; in test [2], 0.474; in test [3] it was -0.0184; in test [4] it was 0.39; in test [5], 0.0892; in test [6] it was 1.09. For the same compound, the composite z-score in test [7] was 0.976; in [9], 0.219; in [10], -0.261; in test [11] it was 1.01; in test [15], 1.86; in test [17] it was -0.0221. Besides, the composite z-score is -0.985 in test [18], 0.204 in test [19] and -0.232 in test [20]. Besides, the z-score in [8] was -2.33 (inactive); in [12] it was -0.143 (inactive); in test [13] it was -0.305 (inactive); in test [14], -1.36 (inactive); in [16], 0.279 (inactive).
